# The list is not random: actives were taken first. Their share in the collection is about 1.4%.
# eLon inh: inhibitors of E. coli Lon protease; inhibition, % at 7.94 µM; hit rate 0.42% among 360,000; purified E. coli Lon protease, fluorescence polarization; P0A9M0; in the data active = inhibition above about 13%, passing the limit was not always enough
# BCLXL inh: Bcl-xL (human) inhibition. Q07817. inhibition, % at 10.9 µM. AID 2129. GST-Bcl-xL / FITC-Bim BH3 peptide fluorescence polarization. hit rate 0.7% among 320,000;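 active = inhibition above the mean of all tested compounds plus 3 SD, cutoff set per campaign, cut at about 30% in these data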;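 also: inhibitors lower millipolarization by displacing the labeled peptide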
# Target sequence (Q07817 whole entry, looked up): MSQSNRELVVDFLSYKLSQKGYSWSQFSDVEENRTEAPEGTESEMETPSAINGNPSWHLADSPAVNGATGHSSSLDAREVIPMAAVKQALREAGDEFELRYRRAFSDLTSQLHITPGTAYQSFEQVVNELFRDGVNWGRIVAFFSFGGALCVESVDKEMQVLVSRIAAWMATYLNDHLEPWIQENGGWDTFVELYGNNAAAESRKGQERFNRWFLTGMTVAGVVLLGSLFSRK
# MEX-5 binding: C. elegans MEX-5 TCR-2 RNA binding activity; MEX-5/FITC-TCR2 RNA binding, fluorescence polarization; stronger effect = lower value; activity score (negative = inhibition of binding), % at 10 µM; hit rate 0.38% among 300,000; Q9XUB2; AID 1832;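 active = inhibition past about -25% in most replicates, and total fluorescence under double the plate's negative control median, limit read from the data; inconclusive = replicates evenly split on the limit, or fluorescence at least double controls; inactive = too little inhibition in most replicates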
# MCL1-BIM inh: MCL1-BIM-BH3 interaction inhibition (human); Q07820; GST-MCL1 / FITC-Bim-BH3 fluorescence polarization; inhibition, % at 10.9 µM; hit rate 0.68% among 320,000;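 active = inhibition above the mean inhibition of all tested compounds plus 3 SD, set per campaign, cut at about 40% in these data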;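 also: higher means more loss of mP so more displacement of Bim peptide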
# Target sequence (Q07820 whole entry, looked up): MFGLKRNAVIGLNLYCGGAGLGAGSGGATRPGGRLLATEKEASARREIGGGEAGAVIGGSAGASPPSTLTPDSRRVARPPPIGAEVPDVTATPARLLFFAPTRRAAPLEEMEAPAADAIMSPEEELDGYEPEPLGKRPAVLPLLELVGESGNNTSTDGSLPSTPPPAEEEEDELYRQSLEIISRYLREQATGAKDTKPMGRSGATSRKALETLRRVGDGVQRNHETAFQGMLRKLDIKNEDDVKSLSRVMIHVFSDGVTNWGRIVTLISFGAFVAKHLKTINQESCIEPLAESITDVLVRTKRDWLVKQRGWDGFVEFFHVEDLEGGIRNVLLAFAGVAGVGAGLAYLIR
# GLD-1 TGE inh: GLD-1-TGE RNA interaction inhibition (C. elegans) | hit rate 0.44% among 320,000 | inhibition, % at 5.96 µM | purified GLD-1 + fluorescein TGE RNA, fluorescence polarization | Q17339;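 active = percent inhibition above a per-plate cutoff, the plate mean of test compounds plus 3 SD, cut at about 30% in these data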
# E coli Lon conf: confirmation of E. coli Lon protease inhibitors | shares compounds with eLon inh | purified E. coli Lon, fluorescence polarization | inhibition, % at 7.94 µM | hit rate 31% among 1,400; in the data active = inhibition above about 16%
# Numbers stand for hits; – = inactive; ? = inconclusive; · = no result shown; + = active, no number.
SMILES,eLon inh,BCLXL inh,MEX-5 binding,MCL1-BIM inh,GLD-1 TGE inh,E coli Lon conf
CN1CC=C2C(C#N)=C(N)C(C#N)(C#N)C(Cc3ccccc3)C2C1 (configuration not stated),39,118,-69,129,69,–
O=C(Nc1cccc(Cl)c1)Nn1cnnc1,104,–,–,–,–,–
CCCCn1c(N)c(N(CC(C)C)C(=O)c2ccco2)c(=O)[nH]c1=O,–,–,–,–,–,·
O=C(NCC(=O)N1CCN(S(=O)(=O)c2ccccc2F)CC1)c1ccc2c(c1)OCO2,–,–,–,–,–,·
CCCN1C(=O)c2cccc3c(N4CCCCC4)ccc(c23)C1=O,74,43,-135,–,35,–
O=C(NCCCO)c1ccc2[nH]c3ccccc3c2c1,–,–,–,–,–,·
O=C(CCC1CCN(Cc2nccs2)CC1)Nc1ccccc1,–,·,·,·,·,·
CC(C)c1ccc(/C=N/n2c(COc3ccccc3)n[nH]c2=S)cc1,–,–,–,–,–,·
CCN(CC)S(=O)(=O)c1ccc(C(=O)NCc2cccs2)cc1,19,–,–,–,–,–
CCOCCn1cnc2sc(C(=O)NCC(=O)OCC)c(C)c2c1=O,15,–,–,–,–,–
O=C(CSCC(=O)OCn1nnc2ccccc2c1=O)Nc1ccc(Cl)cc1,17,–,–,–,–,–
COc1ccc(C(=O)NC(=O)COC(=O)c2ccc(C)o2)cc1,–,–,·,–,–,·
N#CC1=C2N=C(N)c3ccccc3N2C2=C(C(=O)CCC2)C1c1ccccc1F (configuration not stated),71,–,–,–,–,–
CCCNC(=O)c1ccc2c(=O)c(O)c(-c3ccc(F)cc3)[nH]c2c1,163,–,-90,–,–,100
CC(C)C(=O)NNC(=O)c1csc(-c2cccs2)n1,25,–,–,–,–,–
COc1ccc(CNC(NC(=O)c2ccccc2)(C(F)(F)F)C(F)(F)F)cc1,30,–,–,–,–,–
CCOC(=O)C1=C(COC(=O)Cc2c(F)cccc2Cl)NC(=O)NC1C (configuration not stated),24,–,·,–,–,–
O=C(O)c1ccc2c(c1)C1C=CCC1C(c1ccncc1)N2 (configuration not stated),–,–,–,–,–,·
COc1ccc(C(=O)NCc2nnc(SCC(=O)NC3CCCCC3)o2)cc1,–,–,–,–,–,·
COCCn1cnnc1SCC(=O)Nc1sc2c(c1C#N)CCC2,–,–,·,–,–,·
CC(=O)NCCNc1ccc([N+](=O)[O-])cn1,–,–,–,–,–,·
CCCc1cc(=O)oc2c(CN3CCCC3)c(O)c(Cl)cc12,22,–,–,–,–,–
COC(=O)c1c(C(=O)OC)c2n(c1C)Cc1ccccc1C2,123,–,?,–,–,–
CC(=O)N(C(C)=O)N1C(=O)c2cccc3c(N4CCOCC4)ccc(c23)C1=O,39,43,?,–,33,21
Cc1ccc(C(=O)CNc2cc(C)ccc2C)cc1,–,–,–,–,–,·
SMILES,eLon inh,BCLXL inh,MEX-5 binding,MCL1-BIM inh,GLD-1 TGE inh,E coli Lon conf
Cc1cc2nc3c(=O)n(C4CCCCC4)c(=O)[nH]c3nc2cc1N,75,·,·,·,·,115
CCOC(=O)c1c(C)oc2c1c(C(c1ccccc1)N1CCOCC1)c(O)c1ccccc12 (configuration not stated),–,–,–,–,–,·
COc1ccc(S(=O)(=O)Cc2ccc(C(=O)NC3CCCCC3)o2)cc1,27,–,–,–,–,–
FC(F)(F)c1cccc(NCc2n[nH]c(=S)n2C2CCCCC2)c1,–,–,–,–,–,·
O=C(CCc1ccccc1)Nc1ccccc1[N+](=O)[O-],–,–,–,–,–,·
CC12CCC(C(=O)NNC(=O)c3ccc(Br)cc3)(OC1=O)C2(C)C (configuration not stated),18,–,–,–,–,–
CC(C)N1CC=C2C(C#N)=C(N)C(C#N)(C#N)C(c3ccccc3)C2C1 (configuration not stated),53,117,?,128,93,20
O=C(CSc1ccc(-c2ccco2)nn1)Nc1ccccc1,–,–,–,–,–,·
COc1ccccc1N1CCN(C2CCCCC2NS(=O)(=O)c2ccc(Cl)cc2)CC1 (configuration not stated),25,–,–,–,–,–
Cc1[nH]n(-c2ccccc2)c(=O)c1/C=N/NC(=O)c1ccccc1F,21,–,–,–,–,–
CCN(CC)c1cc2c(c3c1ccn3C)C1CCC2C1 (configuration not stated),–,·,·,·,·,·
Cc1ccc(/C=c2\sc3nc(-c4ccccc4Br)nn3c2=O)o1,–,–,–,–,–,·
CC(C)(C)OC(=O)N(CCc1ccccc1)Cc1ccc(OCc2cccc(NC(=O)/C=C/c3ccccc3)c2)cc1,15,·,·,·,·,–
Cc1cc(C)nc(SCCN2CCCCC2)n1,–,–,–,–,–,·
COc1ccc2nc(N3CCC(C)CC3)c(C#N)cc2c1,15,–,–,–,–,23
CCN(CC)c1ccc(N=C2C=CC(=O)C=C2NC(C)=O)cc1,38,·,·,·,·,–
COc1ccc2[nH]c(C(=O)O)c(NC(=O)c3ccccc3[N+](=O)[O-])c2c1,–,–,–,–,–,·
COc1ccc(N2CCN(CCNC(=O)CCC(=O)NNc3nc4ccccc4c4nc(C)nn34)CC2)cc1,–,–,–,–,–,·
COc1cccc(OC)c1C(=O)Nc1ccc(NC(=O)c2ccco2)cc1,–,–,–,–,–,·
N#Cc1ccc2ccn(CC(=O)NC3CCCCCC3)c2c1,–,–,–,–,–,·
O=C1CCCCN1CCc1c[nH]c2ccccc12,14,–,–,–,–,–
O=C(O)CN1C(=O)c2cccc3c(Br)ccc1c23,–,–,–,–,–,·
Cc1ccc(-c2csc(N3CCC[C@@H]3C(=O)NCCn3c(-c4ccncc4)nc4ccccc43)n2)cc1,–,–,–,–,–,·
COc1cc(NS(=O)(=O)c2ccc(C)cc2)c2ncccc2c1,–,–,–,–,–,·
COc1ccc(C(=O)NCC2CCCN2S(=O)(=O)c2cccs2)cc1 (configuration not stated),–,–,–,–,–,·
SMILES,eLon inh,BCLXL inh,MEX-5 binding,MCL1-BIM inh,GLD-1 TGE inh,E coli Lon conf
CCN(CC)S(=O)(=O)c1ccc(N2CCCC2)c(NC(=O)CN2C(=O)NC3(CCCC3)C2=O)c1,22,–,–,–,–,–
CC(CN1C(C)CCCC1C)OC(=O)c1ccc(Cl)cc1 (configuration not stated),–,–,–,–,–,·
C[C@H](NC(=O)c1ccco1)C(=O)OCC(=O)N1CC(=O)Nc2ccccc21,–,·,·,·,–,·
C(=Cc1cnc2ccccc2n1)c1ccc2c(c1)OCO2,96,·,·,·,·,–
O=C(NCCc1nnc2ccc(N3CCCC3)nn12)c1ccccc1,19,–,–,–,–,–
CN(C)CCCN1C(=O)c2cccc3c(Br)ccc(c23)C1=O,31,35,?,–,–,68
CC(=O)Nc1ccc(/C=N/OCC(=O)Nc2ccc(C)cc2)cc1,–,–,–,–,–,·
